Compound activity deposited in PubChem by National Center for Advancing Translational Sciences (NCATS).
This is a sample that favours compounds with a hit; in the whole collection about 7.6% have one here.
SW480 rereplic = induces DNA re-replication in SW480 colon adenocarcinoma cells; SW480 DNA re-replication, Hoechst DNA content imaging, 48 h; Potency, µM (highest dose often 46.1 µM), inactives show top-dose re-replication activation, usual class: activators; actives 1.8% (n = 340,000); note: potency is the fitted concentration of half-maximal effect; % of control where 0% means no effect; nearly all actives have a fitted effect of over 55% in size
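Readout is total intensity of Hoechst-stained nuclei, excited at 405 nm and collected at 500-530 nm. Compound treatment lasted 48 hr at 37 C in 5% CO2 before staining.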
KCNH2 WT inh = KCNH2 (human, wildtype) channel inhibition. Q12809. U2OS, BacMam KCNH2, thallium flux FluxOr; active compounds read low. activity change, % at 1.84 µM. actives 0.37% (n = 340,000). AID 720551;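 active = maximum activity change below -70%; inconclusive = maximum activity change between -70% and -50%; inactive = maximum activity change above -50%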; note: % is set by controls: 0 for no effect and ±100 for the full control effect
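U2OS cells transduced with wild-type KCNH2 virus are loaded with FluxOr dye for 45 min, and thallium flux is measured in kinetic reads before and after stimulation buffer. Rate constants are normalized to DMSO controls.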
KB-V1 cytotox = KB-V1 MDR subline cytotoxicity. KB-V1 MDR cells viability, CellTiter-Glo, 72 h. Potency, µM (series often up to 46.1 µM), most hits filed as cytotoxic. actives 3.4% (n = 400,000); note: potency is the fitted concentration of half-maximal effect; % is set by controls: 0 for no effect and ±100 for the full control effect; nearly all actives have a fitted effect of over 60% in size
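KB-V1, DMEM (no phenol red) + 10% FBS; cpd pin-transferred, titration series; 72 h, 37 degrees C; CellTiter-Glo, luminescence. Data normalized, curve-fit.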
KCNH2 3.1 block = inhibitors of human KCNH2 3.1 potassium channel isoform; AID 720553; U2OS KCNH2 3.1, thallium flux FluxOr; active compounds read low; actives 0.95% (n = 340,000); activity change, % (tested at about 1.8 µM);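 active = maximum activity change below -70%; inconclusive = maximum activity change from -70% to -50%; inactive = maximum activity change above -50%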;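 note: thallium influx rate constant from kinetic fluorescence after stimulation buffer; % is set by controls: 0 for no effect and ±100 for the full control effect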
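Kinetic fluorescence (2 min after stimulation buffer) measures Tl+ influx through KCNH2 3.1 expressed by viral transduction in U2OS cells; the rate constant is normalized against DMSO controls serving as positive and negative references.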
KB-3-1 tox = KB-3-1 parental cell cytotoxicity | actives 1.4% (n = 400,000) | Potency, µM (titrated, usually from 46.1 µM), hits mostly cytotoxic | KB-3-1 viability, CellTiter-Glo ATP luminescence, 72 h | AID 1347075; note: potency is the fitted concentration of half-maximal effect; % is set by controls: 0 for no effect and ±100 for the full control effect; nearly all actives have a fitted effect of over 60% in size
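Parental KB-3-1 adenocarcinoma cells in phenol-red-free DMEM with 10% FBS were pin-treated with compounds at several concentrations, incubated 72 h at 37 °C, and viability read by CellTiter-Glo luminescence; concentration-effect curves were fitted after normalization.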
MCF10A rereplic = DNA re-replication induction in MCF 10a cells; MCF 10A DNA re-replication, Hoechst nuclear intensity, 48 h; AID 624296; actives 2.9% (n = 350,000); Potency, µM (highest dose often 46.1 µM), inactives show at the highest dose activity, positive = re-replication, usual class: activators; note: potency is the fitted concentration of half-maximal effect; % of control where 0% means no effect; nearly all actives have a fitted effect of over 50% in size
Active calls of the source: *; i = inactive; u = inconclusive; x = not tested or not shown. Unless noted, calls come from the whole dose curve; as a rule, active = well fitted curve in the direction sought with a large enough effect; inconclusive = small, poorly fitted or top-dose-only effect, or another doubt; inactive = no such curve, though single readings can be large; an effect the other way counts as inactive or inconclusive.

SMILES	SW480 rereplic	KCNH2 WT inh	KB-V1 cytotox	KCNH2 3.1 block	KB-3-1 tox	MCF10A rereplic
CCCCN(Cc1cc2ccccc2[nH]c1=O)S(C)(=O)=O	10.3µM*	5.9	u	-8.7	i	-0.9%
COc1cc(NC(=O)C2=C(N3CCOCC3)/C(=C\c3ccc(N(C)C)cc3)CCC2)cc(OC)c1OC	10.3µM*	-0.6	2.59µM*	-13.1	11.6µM*	18.4µM*
COc1ccc(C2=NN(C(=O)CN3CCCCC3)C(c3ccc(C)cc3)C2)cc1 (stereo unspecified)	-10.4%	5.3	u	-2.6	i	-3.0%
Cc1ccc(C)c(OCCn2ccnc2)c1	u	-2.6	i	1.7	i	4.6%
NC(=O)[C@H]1O[C@@H](O)[C@H](O)[C@@H](O)[C@@H]1O	-1.8%	x	x	x	x	-0.1%
COc1ccccc1Cn1c(CCCO)nc2ccccc21	-3.1%	3.7	u	-0.4	i	5.1%
CC(Oc1ccc(Br)cc1)C(=O)N1CCN(c2ccccn2)CC1 (stereo unspecified)	-1.2%	-8.2	x	12.5	x	-1.4%
Cc1ccc(NC(=O)c2ccc([N+](=O)[O-])o2)c(C)c1	u	2.7	u	9.0	u	u
COCc1c(C(=O)Nc2cccc(S(=O)(=O)N3CCCCC3)c2)oc2ccccc12	-0.2%	7.2	u	-16.9	i	11.0%
CC1(C)CC(=O)C=C(C#CC2(O)CCCCC2)C1	x	1.0	16.4µM*	7.6	23.1µM*	x
CCOC(=O)c1ccccc1NC(=O)C1CC(=O)N(C(C)(C)C)C1 (stereo unspecified)	-34.9%	-10.3	i	-2.9	i	1.03µM*
Cc1ccc(S(=O)(=O)Nc2c(C)cc([N+](=O)[O-])cc2C)cc1	-3.8%	23.3	i	1.2	i	-2.7%
Oc1cn2c(n1)Nc1ccc(Cl)c(Cl)c1C2	2.0%	x	x	x	x	0.7%
O=C(CN1CCCCCC1)NC(c1ccccc1)c1ccccc1	-2.9%	16.7	i	-81.7*	i	u
CC1(Oc2ccc(CC#N)cc2)CCN(Cc2ccc(-n3ccnc3)cc2)C1 (stereo unspecified)	x	x	i	x	i	x
O=C(Nc1ccc2c(c1)OCO2)c1ccc(N2CCCC2)c([N+](=O)[O-])c1	11.1%	2.3	23.1µM*	2.6	i	10.6%
Cc1ccc2cc3cc(C(=O)NCc4ccco4)oc3nc2c1	-4.0%	-8.9	i	-12.0	3.55µM*	17.0%
O=C(COc1ccccc1Cl)NCCNC(=O)c1ccco1	-16.8%	-4.3	i	4.2	i	-11.8%
CC(=O)C1(C)C(=O)N(c2ccc(F)cc2)C(=O)N1c1ccc(F)cc1 (stereo unspecified)	-2.3%	65.4	u	-7.7	i	-0.7%
c1ccc2c(c1)ncn2Cc1nnc2sc(-c3ccc4c(c3)OCO4)nn12	-7.1%	-4.9	u	-16.3	i	10.5%
CN(C)S(=O)(=O)Nc1cccc(-c2cn3c(n2)SCC3)c1	-2.0%	31.8	i	-106.3*	i	1.3%
COC(=O)c1sc(S(=O)(=O)N2CCCCC2)c(C(=O)OC)c1C	3.5%	-0.7	u	-186.9*	i	-0.8%
COc1ccccc1CN(Cc1cc2cc(C)ccc2[nH]c1=O)Cc1nnnn1Cc1ccco1	5.0%	4.1	18.4µM*	0.6	u	21.9%
COc1cnc(-c2ccccn2)nc1Sc1cccc(Cl)c1	11.6µM*	-14.1	u	-8.7	i	20.6µM*
CCOc1ccc(S(=O)(=O)NCc2ccccn2)cc1NC(=O)c1ccccc1	u	2.4	6.51µM*	5.7	2.31µM*	u
